# Assay results as given in paper PMC9911399, “Two distinct binding modes provide the RNA-binding protein RbFox with extraordinary sequence specificity”.
# Changes are numbered by the printed parent chain; changes in the protein carry UniProt numbers. Over roughly 16,000 sequences, “ka relative to ugcaugu” has its median near 0.096; the highest 2% begin near 0.35. Many of the other results were omitted from the sample, so the highest values are more common in it than they were.
# T1: RBFOX1 RRM RbFoxmut (Fox-RRM*) (Homo sapiens, UniProt Q9NWB1 109-208, R118D;E147R;N151S;E152T)
# T1 sequence: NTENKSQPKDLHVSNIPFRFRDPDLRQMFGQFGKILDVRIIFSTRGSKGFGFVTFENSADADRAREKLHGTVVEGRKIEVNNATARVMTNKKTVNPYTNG
# B1: UGUUGGC (DNA:RNA)
# RNA: GGGAGACCGGAAUUCAGAUUGUCCUGUUGGCUUAAAUCCCGUCGUAGCCACCA
# DNA 1: CAATCTGAATTCCGGTCTCCC
# DNA 2: TGGTGGCTACGACGGGATT
# B2: GUUAACC (DNA:RNA)
# RNA: B1 RNA with U25G, G26U, U28A, G29A, G30C
# DNA 1: CAATCTGAATTCCGGTCTCCC
# DNA 2: TGGTGGCTACGACGGGATT
# B3: UUCCCAG (DNA:RNA)
# RNA: B1 RNA with G26U, U27C, U28C, G29C, G30A, C31G
# DNA 1: CAATCTGAATTCCGGTCTCCC
# DNA 2: TGGTGGCTACGACGGGATT
# B4: GUUACAG (DNA:RNA)
# RNA: B1 RNA with U25G, G26U, U28A, G29C, G30A, C31G
# DNA 1: CAATCTGAATTCCGGTCTCCC
# DNA 2: TGGTGGCTACGACGGGATT
# B5: AGGUUCG (DNA:RNA)
# RNA: B1 RNA with U25A, U27G, G29U, G30C, C31G
# DNA 1: CAATCTGAATTCCGGTCTCCC
# DNA 2: TGGTGGCTACGACGGGATT
# B6: GUCCAGG (DNA:RNA)
# RNA: B1 RNA with U25G, G26U, U27C, U28C, G29A, C31G
# DNA 1: CAATCTGAATTCCGGTCTCCC
# DNA 2: TGGTGGCTACGACGGGATT
# B7: AGGUUUG (DNA:RNA)
# RNA: B1 RNA with U25A, U27G, G29U, G30U, C31G
# DNA 1: CAATCTGAATTCCGGTCTCCC
# DNA 2: TGGTGGCTACGACGGGATT
# B8: AGGUUGU (DNA:RNA)
# RNA: B1 RNA with U25A, U27G, G29U, C31U
# DNA 1: CAATCTGAATTCCGGTCTCCC
# DNA 2: TGGTGGCTACGACGGGATT
# B9: GUUCAGG (DNA:RNA)
# RNA: B1 RNA with U25G, G26U, U28C, G29A, C31G
# DNA 1: CAATCTGAATTCCGGTCTCCC
# DNA 2: TGGTGGCTACGACGGGATT
# B10: ACCAGGU (DNA:RNA)
# RNA: B1 RNA with U25A, G26C, U27C, U28A, C31U
# DNA 1: CAATCTGAATTCCGGTCTCCC
# DNA 2: TGGTGGCTACGACGGGATT
# B11: AGCGAUU (DNA:RNA)
# RNA: B1 RNA with U25A, U27C, U28G, G29A, G30U, C31U
# DNA 1: CAATCTGAATTCCGGTCTCCC
# DNA 2: TGGTGGCTACGACGGGATT
# B12: CUCACAU (DNA:RNA)
# RNA: GGGAGACCGGAAUUCAGAUUGUCCCUCACAUUUAAAUCCCGUCGUAGCCACCA
# DNA 1: CAATCTGAATTCCGGTCTCCC
# DNA 2: TGGTGGCTACGACGGGATT
# B13: AUGCAGC (DNA:RNA)
# RNA: B1 RNA with U25A, G26U, U27G, U28C, G29A
# DNA 1: CAATCTGAATTCCGGTCTCCC
# DNA 2: TGGTGGCTACGACGGGATT
# B14: AGUCCCU (DNA:RNA)
# RNA: B12 RNA with C25A, U26G, C27U, A28C, A30C
# DNA 1: CAATCTGAATTCCGGTCTCCC
# DNA 2: TGGTGGCTACGACGGGATT
# B15: GAAGUCC (DNA:RNA)
# RNA: B1 RNA with U25G, G26A, U27A, U28G, G29U, G30C
# DNA 1: CAATCTGAATTCCGGTCTCCC
# DNA 2: TGGTGGCTACGACGGGATT
# B16: UGCCAGA (DNA:RNA)
# RNA: B1 RNA with U27C, U28C, G29A, C31A
# DNA 1: CAATCTGAATTCCGGTCTCCC
# DNA 2: TGGTGGCTACGACGGGATT
# B17: UUGGUUG (DNA:RNA)
# RNA: B12 RNA with C25U, C27G, A28G, C29U, A30U, U31G
# DNA 1: CAATCTGAATTCCGGTCTCCC
# DNA 2: TGGTGGCTACGACGGGATT
# B18: UUGUUGG (DNA:RNA)
# RNA: B1 RNA with G26U, U27G, G29U, C31G
# DNA 1: CAATCTGAATTCCGGTCTCCC
# DNA 2: TGGTGGCTACGACGGGATT
# B19: UCCUUGG (DNA:RNA)
# RNA: B1 RNA with G26C, U27C, G29U, C31G
# DNA 1: CAATCTGAATTCCGGTCTCCC
# DNA 2: TGGTGGCTACGACGGGATT
# B20: GUGGUUG (DNA:RNA)
# RNA: B12 RNA with C25G, C27G, A28G, C29U, A30U, U31G
# DNA 1: CAATCTGAATTCCGGTCTCCC
# DNA 2: TGGTGGCTACGACGGGATT
# B21: GUGGUGG (DNA:RNA)
# RNA: B12 RNA with C25G, C27G, A28G, C29U, A30G, U31G
# DNA 1: CAATCTGAATTCCGGTCTCCC
# DNA 2: TGGTGGCTACGACGGGATT
# B22: GUCGUGG (DNA:RNA)
# RNA: B12 RNA with C25G, A28G, C29U, A30G, U31G
# DNA 1: CAATCTGAATTCCGGTCTCCC
# DNA 2: TGGTGGCTACGACGGGATT
# B23: UCCGUCA (DNA:RNA)
# RNA: B12 RNA with C25U, U26C, A28G, C29U, A30C, U31A
# DNA 1: CAATCTGAATTCCGGTCTCCC
# DNA 2: TGGTGGCTACGACGGGATT
# B24: GUAGCCA (DNA:RNA)
# RNA: B12 RNA with C25G, C27A, A28G, A30C, U31A
# DNA 1: CAATCTGAATTCCGGTCTCCC
# DNA 2: TGGTGGCTACGACGGGATT
# B25: ACACUGG (DNA:RNA)
# RNA: B1 RNA with U25A, G26C, U27A, U28C, G29U, C31G
# DNA 1: CAATCTGAATTCCGGTCTCCC
# DNA 2: TGGTGGCTACGACGGGATT
# B26: CCCCAGA (DNA:RNA)
# RNA: B12 RNA with U26C, A28C, C29A, A30G, U31A
# DNA 1: CAATCTGAATTCCGGTCTCCC
# DNA 2: TGGTGGCTACGACGGGATT
# B27: UAAACAG (DNA:RNA)
# RNA: B12 RNA with C25U, U26A, C27A, U31G
# DNA 1: CAATCTGAATTCCGGTCTCCC
# DNA 2: TGGTGGCTACGACGGGATT
# B28: CACGGCC (DNA:RNA)
# RNA: B12 RNA with U26A, A28G, C29G, A30C, U31C
# DNA 1: CAATCTGAATTCCGGTCTCCC
# DNA 2: TGGTGGCTACGACGGGATT
# B29: GGCGGCC (DNA:RNA)
# RNA: B1 RNA with U25G, U27C, U28G, G30C
# DNA 1: CAATCTGAATTCCGGTCTCCC
# DNA 2: TGGTGGCTACGACGGGATT
# B30: GCCUUGU (DNA:RNA)
# RNA: B12 RNA with C25G, U26C, A28U, C29U, A30G
# DNA 1: CAATCTGAATTCCGGTCTCCC
# DNA 2: TGGTGGCTACGACGGGATT
# B31: GCCUCGU (DNA:RNA)
# RNA: B12 RNA with C25G, U26C, A28U, A30G
# DNA 1: CAATCTGAATTCCGGTCTCCC
# DNA 2: TGGTGGCTACGACGGGATT
# B32: GCCUUUU (DNA:RNA)
# RNA: B12 RNA with C25G, U26C, A28U, C29U, A30U
# DNA 1: CAATCTGAATTCCGGTCTCCC
# DNA 2: TGGTGGCTACGACGGGATT
# B33: GCCUGCG (DNA:RNA)
# RNA: B1 RNA with U25G, G26C, U27C, G30C, C31G
# DNA 1: CAATCTGAATTCCGGTCTCCC
# DNA 2: TGGTGGCTACGACGGGATT
# B34: GUCGGCC (DNA:RNA)
# RNA: B12 RNA with C25G, A28G, C29G, A30C, U31C
# DNA 1: CAATCTGAATTCCGGTCTCCC
# DNA 2: TGGTGGCTACGACGGGATT
# B35: GCCUUGA (DNA:RNA)
# RNA: B1 RNA with U25G, G26C, U27C, G29U, C31A
# DNA 1: CAATCTGAATTCCGGTCTCCC
# DNA 2: TGGTGGCTACGACGGGATT
# B36: GCCUUGC (DNA:RNA)
# RNA: B1 RNA with U25G, G26C, U27C, G29U
# DNA 1: CAATCTGAATTCCGGTCTCCC
# DNA 2: TGGTGGCTACGACGGGATT
# B37: GCUUGCC (DNA:RNA)
# RNA: B1 RNA with U25G, G26C, G30C
# DNA 1: CAATCTGAATTCCGGTCTCCC
# DNA 2: TGGTGGCTACGACGGGATT
# B38: GCCUUAA (DNA:RNA)
# RNA: B12 RNA with C25G, U26C, A28U, C29U, U31A
# DNA 1: CAATCTGAATTCCGGTCTCCC
# DNA 2: TGGTGGCTACGACGGGATT
# B39: GGCCUUG (DNA:RNA)
# RNA: B12 RNA with C25G, U26G, A28C, C29U, A30U, U31G
# DNA 1: CAATCTGAATTCCGGTCTCCC
# DNA 2: TGGTGGCTACGACGGGATT
# B40: GCCUUCA (DNA:RNA)
# RNA: B12 RNA with C25G, U26C, A28U, C29U, A30C, U31A
# DNA 1: CAATCTGAATTCCGGTCTCCC
# DNA 2: TGGTGGCTACGACGGGATT
# Target: T1, RBFOX1 RRM RbFoxmut (Fox-RRM*)
# Experiment: EMSA; HiTS-Eq, 1 nM pool, 10 min; buffer printed only for the single-RNA assays: 10 mM Tris pH 7.5, 150 mM NaCl, 3.4 mM EDTA, 0.001% NP-40, 30 C
# Details: tags: His6 N-terminal (pET28a); label: 5' 32P
# Outline: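 Relative association constants, normalised to the cognate motif, were derived by comparing read counts of each RNA species with those of the control reaction. The RNA sequenced was the free fraction, separated by 8% native PAGE after a 10 min equilibration in 50 µL of 1 nM 5′-radiolabelled RNA (7 randomized nucleotides) with increasing concentrations of purified wild-type or mutant RbFox RRM.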
row,Binder,binding signal
1,B1,0.0854 KA relative to UGCAUGU
2,B2,0.0736 KA relative to UGCAUGU
3,B3,0.103 KA relative to UGCAUGU
4,B4,0.114 KA relative to UGCAUGU
5,B5,0.357 KA relative to UGCAUGU
6,B6,0.0991 KA relative to UGCAUGU
7,B7,0.525 KA relative to UGCAUGU
8,B8,0.332 KA relative to UGCAUGU
9,B9,0.0776 KA relative to UGCAUGU
10,B10,0.11 KA relative to UGCAUGU
11,B11,0.072 KA relative to UGCAUGU
12,B12,0.0911 KA relative to UGCAUGU
13,B13,0.106 KA relative to UGCAUGU
14,B14,0.0659 KA relative to UGCAUGU
15,B15,0.0491 KA relative to UGCAUGU
16,B16,0.116 KA relative to UGCAUGU
17,B17,0.65 KA relative to UGCAUGU
18,B18,0.117 KA relative to UGCAUGU
19,B19,0.0776 KA relative to UGCAUGU
20,B20,0.737 KA relative to UGCAUGU

row,Binder,binding signal
1,B21,0.15 KA relative to UGCAUGU
2,B22,0.112 KA relative to UGCAUGU
3,B23,0.111 KA relative to UGCAUGU
4,B24,0.082 KA relative to UGCAUGU
5,B25,0.123 KA relative to UGCAUGU
6,B26,0.0916 KA relative to UGCAUGU
7,B27,0.0612 KA relative to UGCAUGU
8,B28,0.18 KA relative to UGCAUGU
9,B29,0.16 KA relative to UGCAUGU
10,B30,0.714 KA relative to UGCAUGU
11,B31,0.224 KA relative to UGCAUGU
12,B32,0.0724 KA relative to UGCAUGU
13,B33,0.172 KA relative to UGCAUGU
14,B34,0.214 KA relative to UGCAUGU
15,B35,0.561 KA relative to UGCAUGU
16,B36,0.387 KA relative to UGCAUGU
17,B37,0.239 KA relative to UGCAUGU
18,B38,0.0981 KA relative to UGCAUGU
19,B39,0.478 KA relative to UGCAUGU
20,B40,0.146 KA relative to UGCAUGU
